Reference: the supplement of paper PMC10849652
Targets with a hit are over-represented here; the source holds about 7,900 in all. About 0.6% of all pairs of compound and target were hits.

What was measured:
Assay in all cases: log2 fold change, soluble protein after heating vs DMSO (PISA); higher = thermal stabilisation; K562 cells, 10 uM, 30 min; active = over 0.2 and 3.5 SD of the protein, either way, in both replicates (recomputed)
[1] = compound: C1=CC=C(C=C1)[C@H](COC2=CC3=C(C=C2)NC(=O)N3)NC(=O)C4=CC=CN(C4=O)CC5=CC(=C(C=C5)F)F
In short: (§1)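 Aliquots of K562 cells (2×10^6 cells/mL) treated with 10 μM compound for 30 min were heated for 3 min over 48°C-58°C. After pooling and extraction in PBS with 0.5% NP-40 at 4°C, soluble protein from a 21,000xg, 90 min spin was quantified by TMTpro 16plex LC-MS/MS with channel sums equalised. Thermal stability is expressed against control samples, from duplicates, as a log2 fold change.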

[2] = compound: CC1=C(SC2=C1C(=N[C@H](C3=NN=C(N32)C)CC(=O)N)C4=CC=C(C=C4)Cl)C
In short: as §1

[3] = compound: CC1=C2C(=CC=C1)N=C(N(C2=O)C3=CC=CC=C3C)CN4C=NC5=C(N=CN=C54)N
In short: as §1

[4] = compound: Cc1sc2c(c1C)C(c1ccc(Cl)cc1)=N[C@@H](CC(=O)OC(C)(C)C)c1nnc(C)n1-2
In short: as §1

[5] = compound: c1ccc([C@@H]2C[C@H]2NC2CCNCC2)cc1
In short: as §1

Measured: log2 fold change

TNPO2 (UniProt O14787)
Sequence of UniProt O14787 (O14787 whole entry, looked up): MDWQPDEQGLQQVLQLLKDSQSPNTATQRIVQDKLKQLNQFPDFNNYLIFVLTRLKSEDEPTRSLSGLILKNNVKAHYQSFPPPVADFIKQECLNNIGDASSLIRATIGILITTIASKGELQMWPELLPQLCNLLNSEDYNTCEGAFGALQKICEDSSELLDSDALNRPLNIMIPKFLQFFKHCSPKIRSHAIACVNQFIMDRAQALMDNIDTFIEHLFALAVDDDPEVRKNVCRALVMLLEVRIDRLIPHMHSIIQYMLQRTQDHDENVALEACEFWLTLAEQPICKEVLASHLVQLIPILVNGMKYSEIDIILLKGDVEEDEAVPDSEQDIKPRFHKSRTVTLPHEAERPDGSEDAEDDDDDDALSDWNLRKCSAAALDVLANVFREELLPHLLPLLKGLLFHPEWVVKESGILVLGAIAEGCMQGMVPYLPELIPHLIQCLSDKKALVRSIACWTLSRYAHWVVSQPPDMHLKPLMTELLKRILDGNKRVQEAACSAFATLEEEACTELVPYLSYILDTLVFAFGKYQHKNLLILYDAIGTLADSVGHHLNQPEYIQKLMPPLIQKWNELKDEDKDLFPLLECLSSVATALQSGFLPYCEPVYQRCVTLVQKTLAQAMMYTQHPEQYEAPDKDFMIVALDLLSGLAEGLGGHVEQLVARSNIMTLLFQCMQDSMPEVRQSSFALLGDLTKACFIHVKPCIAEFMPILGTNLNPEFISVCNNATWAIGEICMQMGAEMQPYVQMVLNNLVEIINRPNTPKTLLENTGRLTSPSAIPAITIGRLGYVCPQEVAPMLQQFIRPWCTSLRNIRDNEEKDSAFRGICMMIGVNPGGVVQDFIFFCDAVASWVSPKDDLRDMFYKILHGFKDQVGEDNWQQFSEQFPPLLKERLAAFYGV
inactive: [1] -0.067 | [2] 0.03 | [3] 0.158 | [4] -0.051 | [5] -0.005

TTC4 (UniProt O95801)
inactive: [1] -0.089 | [2] -0.008 | [3] 0.099 | [4] 0.022 | [5] -0.029

VPS53 isoform 4 (UniProt Q5VIR6)
inactive: [1] -0.009 | [2] 0.02 | [3] 0.049 | [4] -0.006 | [5] -0.007

WDR4 isoform 3 (UniProt P57081)
inactive: [1] -0.18

XIAP (UniProt P98170)
inactive: [1] 0.05 | [2] 0.003 | [3] 0 | [4] 0.048 | [5] 0.002

VWA8 (UniProt A3KMH1)
inactive: [1] -0.03 | [2] 0.023 | [3] 0.091 | [4] -0.044 | [5] -0.052

USP3 (UniProt Q9Y6I4)
Sequence of UniProt Q9Y6I4 (Q9Y6I4 whole entry, looked up): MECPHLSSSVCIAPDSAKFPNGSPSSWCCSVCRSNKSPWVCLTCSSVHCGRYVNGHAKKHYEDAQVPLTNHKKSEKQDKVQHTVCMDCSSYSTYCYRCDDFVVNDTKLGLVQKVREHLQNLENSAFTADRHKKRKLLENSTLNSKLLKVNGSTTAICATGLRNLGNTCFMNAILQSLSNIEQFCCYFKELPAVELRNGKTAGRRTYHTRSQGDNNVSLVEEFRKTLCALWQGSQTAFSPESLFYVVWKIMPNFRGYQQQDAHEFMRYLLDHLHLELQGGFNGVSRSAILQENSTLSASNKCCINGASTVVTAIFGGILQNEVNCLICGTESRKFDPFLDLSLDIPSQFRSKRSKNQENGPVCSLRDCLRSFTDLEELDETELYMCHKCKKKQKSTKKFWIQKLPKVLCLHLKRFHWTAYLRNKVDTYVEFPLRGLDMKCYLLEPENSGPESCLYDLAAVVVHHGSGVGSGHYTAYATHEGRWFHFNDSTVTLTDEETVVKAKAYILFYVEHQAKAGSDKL
inactive: [1] 0 | [2] 0.143 | [3] 0.036 | [4] -0.061 | [5] -0.025

VPS33B (UniProt Q9H267)
Sequence of UniProt Q9H267 (Q9H267 whole entry, looked up): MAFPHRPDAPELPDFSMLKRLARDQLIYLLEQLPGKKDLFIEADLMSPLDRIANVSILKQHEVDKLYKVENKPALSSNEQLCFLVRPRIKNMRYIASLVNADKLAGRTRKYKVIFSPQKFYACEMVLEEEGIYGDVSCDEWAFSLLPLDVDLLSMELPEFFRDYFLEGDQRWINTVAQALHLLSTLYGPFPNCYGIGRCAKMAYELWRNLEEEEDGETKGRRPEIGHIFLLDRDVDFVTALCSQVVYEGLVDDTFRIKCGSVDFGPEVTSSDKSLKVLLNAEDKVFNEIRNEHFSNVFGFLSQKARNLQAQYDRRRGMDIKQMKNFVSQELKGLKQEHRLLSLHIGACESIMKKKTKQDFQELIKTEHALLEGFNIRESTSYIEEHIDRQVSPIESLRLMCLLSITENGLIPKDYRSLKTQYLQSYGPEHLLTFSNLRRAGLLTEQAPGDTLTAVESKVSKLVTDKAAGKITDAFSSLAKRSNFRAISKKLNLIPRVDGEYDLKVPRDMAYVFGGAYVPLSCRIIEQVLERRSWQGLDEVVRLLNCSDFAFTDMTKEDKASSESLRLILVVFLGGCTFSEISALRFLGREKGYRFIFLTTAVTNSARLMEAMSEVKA
inactive: [1] -0.102 | [2] 0.021 | [3] 0.03 | [4] 0.008 | [5] -0.064

USP15 (UniProt Q9Y4E8)
inactive: [1] -0.038 | [2] 0.035 | [3] 0.059 | [4] 0.008 | [5] -0.016

TOM1L1 (UniProt O75674)
inactive: [1] -0.019 | [2] 0.045 | [3] 0.034 | [4] 0.009 | [5] 0.023

UBA52 (UniProt P62987)
inactive: [1] 0.088 | [2] -0.301 | [3] -0.569 | [4] 0.265 | [5] 0.193

WARS1 (UniProt G3V5U1)
inactive: [1] 0.193

USP48 isoform 8 (UniProt Q86UV5)
inactive: [1] -0.073 | [2] 0.106 | [3] 0.191 | [4] -0.012 | [5] 0.119

VTA1 (UniProt Q9NP79)
inactive: [1] 0.007 | [2] 0.062 | [3] 0.104 | [4] -0.075 | [5] -0.025

USP48 (UniProt Q86UV5)
inactive: [1] 0

TMEM9 (UniProt Q9P0T7)
inactive: [1] 0.008 | [2] 0.02 | [3] -0.002 | [4] -0.027 | [5] -0.079

UHRF1BP1 (UniProt Q6BDS2)
inactive: [1] -0.01 | [2] 0.109 | [3] 0.006 | [4] -0.001 | [5] -0.007

UBE4B isoform 4 (UniProt O95155)
inactive: [1] -0.019 | [2] 0.03 | [3] 0.019 | [4] 0.006 | [5] -0.003

TMEM164 (UniProt Q5U3C3)
Sequence of UniProt Q5U3C3 (Q5U3C3 whole entry, looked up): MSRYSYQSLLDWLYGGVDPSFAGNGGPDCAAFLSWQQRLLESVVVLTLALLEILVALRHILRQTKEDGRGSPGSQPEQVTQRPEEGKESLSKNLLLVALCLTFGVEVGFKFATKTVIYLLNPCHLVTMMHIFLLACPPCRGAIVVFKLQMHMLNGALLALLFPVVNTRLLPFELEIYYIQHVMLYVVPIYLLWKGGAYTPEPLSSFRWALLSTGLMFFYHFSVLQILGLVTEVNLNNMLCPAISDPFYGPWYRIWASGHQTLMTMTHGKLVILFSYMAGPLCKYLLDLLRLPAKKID
inactive: [1] -0.195 | [2] -0.047 | [3] 0.257 | [4] -0.22 | [5] 0.068

TSEN2 (UniProt Q8NCE0)
inactive: [1] -0.05 | [2] 0 | [3] 0.044 | [4] -0.027 | [5] 0.03

TMEM177 (UniProt Q53S58)
inactive: [1] 0.036 | [2] -0.01 | [3] -0.164 | [4] -0.001 | [5] -0.002

TRIP10 (UniProt Q15642)
inactive: [1] 0.016 | [2] 0.005 | [3] 0.081 | [4] 0.014 | [5] 0.037

XPO1 (UniProt O14980)
inactive: [1] -0.064 | [2] 0.053 | [3] 0.044 | [4] -0.011 | [5] -0.013

UBE2D1 (UniProt P51668)
Sequence of UniProt P51668 (P51668 whole entry, looked up): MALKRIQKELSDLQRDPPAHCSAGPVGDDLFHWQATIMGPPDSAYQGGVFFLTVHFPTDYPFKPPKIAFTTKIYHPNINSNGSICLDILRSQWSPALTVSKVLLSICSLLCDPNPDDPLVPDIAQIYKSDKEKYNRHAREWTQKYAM
inactive: [1] -0.053 | [2] -0.014 | [3] 0.065 | [4] -0.081 | [5] -0.035

U2AF1 isoform 2 (UniProt Q01081)
Sequence of UniProt Q01081 (Q01081 whole entry, looked up): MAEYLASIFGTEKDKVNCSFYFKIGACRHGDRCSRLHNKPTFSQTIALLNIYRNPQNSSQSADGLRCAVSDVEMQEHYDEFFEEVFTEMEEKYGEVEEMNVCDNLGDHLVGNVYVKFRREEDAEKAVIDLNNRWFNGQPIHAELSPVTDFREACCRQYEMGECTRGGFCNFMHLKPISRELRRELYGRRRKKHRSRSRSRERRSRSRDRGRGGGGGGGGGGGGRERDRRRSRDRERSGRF
inactive: [1] 0.021 | [2] 0.03 | [3] 0.11 | [4] -0.02 | [5] 0.035

UFM1 isoform 2 (UniProt P61960)
inactive: [1] -0.032 | [2] -0.009 | [3] 0.066 | [4] -0.069 | [5] -0.048

VTI1B (UniProt Q9UEU0)
inactive: [1] 0.015 | [2] -0.002 | [3] 0.045 | [4] -0.032 | [5] 0.02

TMEM173 (UniProt Q86WV6)
inactive: [1] -0.035 | [2] 0.045 | [3] 0.086 | [4] -0.099 | [5] -0.005

WARS1 (UniProt G3V3P2)
inactive: [1] 0.095

WASHC2C, A0A096LPC5
inactive: [1] 0.015 | [2] 0.012 | [3] 0.008 | [4] 0.027 | [5] 0.001

TXNL4B (UniProt Q9NX01)
inactive: [1] 0.1 | [2] 0.068 | [4] -0.102 | [5] -0.12
active: [3] -0.537

VPS39 (UniProt Q96JC1)
inactive: [1] -0.087 | [2] 0.018 | [3] 0.071 | [4] -0.009 | [5] -0.052

TYW1 (UniProt Q9NV66)
inactive: [1] 0.017 | [2] -0.022 | [3] 0.039 | [4] -0.005 | [5] -0.091

UBE4A isoform 2 (UniProt Q14139)
inactive: [1] -0.051 | [2] -0.067 | [3] 0.013 | [4] 0.013 | [5] 0.081

UFD1 isoform 1 (UniProt Q92890)
Sequence of UniProt Q92890 (Q92890 whole entry, looked up): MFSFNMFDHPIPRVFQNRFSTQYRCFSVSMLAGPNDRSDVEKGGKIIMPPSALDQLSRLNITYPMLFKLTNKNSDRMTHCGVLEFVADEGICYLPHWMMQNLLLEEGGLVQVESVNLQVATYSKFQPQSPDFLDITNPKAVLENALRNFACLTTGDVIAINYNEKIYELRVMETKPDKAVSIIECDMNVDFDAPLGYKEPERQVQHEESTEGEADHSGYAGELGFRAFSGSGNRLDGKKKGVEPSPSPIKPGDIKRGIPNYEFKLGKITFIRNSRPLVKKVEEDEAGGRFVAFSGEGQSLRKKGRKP
inactive: [1] -0.011 | [2] 0.038 | [3] 0.033 | [4] -0.045 | [5] 0.019

VRK2 (UniProt Q86Y07)
inactive: [1] 0.001 | [2] 0.004 | [3] 0.011 | [4] 0.005 | [5] -0.083

TRIP10 isoform 2 (UniProt Q15642)
inactive: [1] -0.039 | [2] 0.085 | [3] 0.222 | [4] 0.03 | [5] -0.026

UTP4 (UniProt Q969X6)
inactive: [1] 0.009 | [2] 0.039 | [3] -0.044 | [4] 0.004 | [5] -0.021

UPF3B (UniProt Q9BZI7)
inactive: [1] 0.259 | [2] -0.211 | [3] -0.161 | [4] 0.363 | [5] -0.001

TMEM223 (UniProt A0PJW6)
inactive: [1] 0.069 | [2] -0.045 | [3] 0.118 | [4] 0.03 | [5] -0.024

UHRF1BP1L (UniProt A0JNW5)
inactive: [1] 0.024 | [2] 0.099 | [3] 0.05 | [4] -0.027 | [5] -0.018

UBE3D (UniProt Q7Z6J8)
inactive: [1] 0.034 | [2] 0.057 | [3] 0.001 | [4] -0.051 | [5] 0.009

WDR43 (UniProt Q15061)
inactive: [1] 0.026 | [2] 0.027 | [3] 0.009 | [4] -0.009 | [5] 0.001

TNFRSF10A (UniProt O00220)
Sequence of UniProt O00220 (O00220 whole entry, looked up): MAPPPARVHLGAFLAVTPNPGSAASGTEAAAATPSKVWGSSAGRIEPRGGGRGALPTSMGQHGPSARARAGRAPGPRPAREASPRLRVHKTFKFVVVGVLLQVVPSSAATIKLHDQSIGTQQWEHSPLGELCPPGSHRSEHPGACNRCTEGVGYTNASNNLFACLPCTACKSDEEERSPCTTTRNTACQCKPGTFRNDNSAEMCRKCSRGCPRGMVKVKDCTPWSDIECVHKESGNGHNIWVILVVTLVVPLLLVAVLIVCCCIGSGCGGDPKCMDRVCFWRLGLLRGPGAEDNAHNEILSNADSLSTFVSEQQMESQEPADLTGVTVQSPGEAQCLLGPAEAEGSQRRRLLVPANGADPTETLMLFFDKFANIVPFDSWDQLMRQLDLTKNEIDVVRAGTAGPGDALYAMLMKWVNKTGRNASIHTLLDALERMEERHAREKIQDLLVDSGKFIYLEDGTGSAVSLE
inactive: [1] 0.033 | [2] 0.006 | [3] -0.058 | [4] 0.024 | [5] 0.01

TMEM263 (UniProt Q8WUH6)
inactive: [1] -0.152 | [2] 0.047 | [3] 0.156 | [4] -0.072 | [5] -0.031

WARS1 (UniProt G3V227)
inactive: [1] 0.09 | [2] -0.089 | [3] 0.042 | [4] 0.333 | [5] -0.185

UBAP2L isoform 5 (UniProt Q14157)
inactive: [1] 0.055 | [2] 0.036 | [3] 0 | [4] -0.016 | [5] 0.017

WARS2 (UniProt Q9UGM6)
inactive: [1] -0.025 | [2] -0.009 | [3] 0.104 | [4] -0.002 | [5] 0.06

XRCC5 (UniProt P13010)
inactive: [1] -0.136 | [2] -0.019 | [3] 0.095 | [4] 0 | [5] -0.003

TOP2A isoform 4 (UniProt P11388)
inactive: [1] 0.157 | [2] -0.322 | [3] -0.703 | [4] 0.252 | [5] 0.002

TMEM120A (UniProt Q9BXJ8)
inactive: [1] -0.126 | [2] 0.056 | [3] 0.012 | [4] -0.11 | [5] -0.049

WDR7 (UniProt Q9Y4E6)
Sequence of UniProt Q9Y4E6 (Q9Y4E6 whole entry, looked up): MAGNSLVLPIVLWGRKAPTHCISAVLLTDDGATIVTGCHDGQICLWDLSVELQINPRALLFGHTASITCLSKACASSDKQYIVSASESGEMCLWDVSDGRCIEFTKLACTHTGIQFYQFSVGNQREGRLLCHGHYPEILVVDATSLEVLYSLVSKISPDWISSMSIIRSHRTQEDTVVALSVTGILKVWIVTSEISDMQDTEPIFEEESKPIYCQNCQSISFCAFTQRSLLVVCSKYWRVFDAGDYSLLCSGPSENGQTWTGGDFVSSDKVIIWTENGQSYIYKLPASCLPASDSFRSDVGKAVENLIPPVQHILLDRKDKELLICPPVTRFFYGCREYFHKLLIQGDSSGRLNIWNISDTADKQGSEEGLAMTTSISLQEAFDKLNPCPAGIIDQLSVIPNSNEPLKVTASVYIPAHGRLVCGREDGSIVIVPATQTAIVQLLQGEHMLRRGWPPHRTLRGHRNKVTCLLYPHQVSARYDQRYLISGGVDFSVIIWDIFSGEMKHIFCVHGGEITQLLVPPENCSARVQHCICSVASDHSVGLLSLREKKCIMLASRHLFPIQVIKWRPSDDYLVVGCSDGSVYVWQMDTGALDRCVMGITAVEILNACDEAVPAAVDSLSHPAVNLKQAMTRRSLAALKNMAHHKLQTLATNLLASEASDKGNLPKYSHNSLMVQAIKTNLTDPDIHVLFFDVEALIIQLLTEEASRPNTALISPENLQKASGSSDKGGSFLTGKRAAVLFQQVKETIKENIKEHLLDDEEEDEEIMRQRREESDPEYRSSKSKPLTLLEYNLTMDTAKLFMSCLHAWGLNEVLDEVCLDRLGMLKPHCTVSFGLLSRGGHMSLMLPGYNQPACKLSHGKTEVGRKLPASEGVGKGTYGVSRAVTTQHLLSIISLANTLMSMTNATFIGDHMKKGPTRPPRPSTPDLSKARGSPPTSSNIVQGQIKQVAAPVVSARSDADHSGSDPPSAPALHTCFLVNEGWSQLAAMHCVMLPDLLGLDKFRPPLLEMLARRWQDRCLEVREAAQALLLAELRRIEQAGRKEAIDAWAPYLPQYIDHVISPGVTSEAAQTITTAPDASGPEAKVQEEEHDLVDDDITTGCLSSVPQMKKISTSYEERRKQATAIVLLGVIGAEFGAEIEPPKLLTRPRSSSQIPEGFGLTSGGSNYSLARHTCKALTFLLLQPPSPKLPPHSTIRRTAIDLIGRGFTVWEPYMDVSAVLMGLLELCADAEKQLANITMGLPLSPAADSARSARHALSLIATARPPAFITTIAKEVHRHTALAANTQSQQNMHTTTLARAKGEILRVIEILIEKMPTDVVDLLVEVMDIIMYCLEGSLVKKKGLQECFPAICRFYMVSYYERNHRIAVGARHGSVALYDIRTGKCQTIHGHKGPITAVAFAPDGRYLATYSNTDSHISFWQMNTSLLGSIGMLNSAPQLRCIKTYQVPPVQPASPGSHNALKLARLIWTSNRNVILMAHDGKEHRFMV
inactive: [1] -0.037 | [2] 0.013 | [3] -0.068 | [4] -0.131 | [5] -0.093

UCHL5 isoform 3 (UniProt Q9Y5K5)
inactive: [1] 0.021 | [2] 0.232 | [3] -0.123 | [4] 0.069 | [5] 0.167

TRAPPC2L (UniProt Q9UL33)
inactive: [1] -0.014 | [2] -0.044 | [3] -0.058 | [4] -0.063 | [5] 0.038

TMEM219 (UniProt Q86XT9)
inactive: [1] 0.066 | [2] -0.023 | [3] -0.172 | [4] 0.016 | [5] -0.162
